# Reference: PubChem BioAssay (NCI)
# About 83,000 compounds went through this panel and 20% of them were active in at least one assay; those are over-represented in the sample as a whole.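 Treatment: one concentration, 48 hours, 96-well format. Scoring: percent growth, with anything below 10 considered active.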 The source made the active and inactive calls.
# Test system: MDA-MB-468 breast
# Assay: NCI-60 one-dose screen, 48 h (100 = growth as untreated, 0 = no growth, -100 = all killed)
# Conditions: 10 µM unless noted
row,Structure (SMILES),growth
1,O=C(/C=C/c1ccccn1)c1ccccc1,21.3% (inactive)
2,O=C(c1ccccc1)c1ccc(Oc2ccc([N+](=O)[O-])cc2[N+](=O)[O-])cc1,5.3% (active)
3,C#CCn1cc(C=C2C(=O)NC(=O)NC2=O)c2cc(Cl)ccc21,41.9% (inactive)
4,Cc1ccc(S(=O)(=O)c2nc(-c3ccccc3)oc2SCC(N)=O)cc1,91.7% (inactive)
5,Nc1ccn([C@@H]2O[C@H](COP(=O)(O)O[C@@H]3C[C@H](n4cc(F)c(=O)[nH]c4=O)O[C@@H]3COP(=O)(O)O[C@@H]3C[C@H](n4cc(F)c(=O)[nH]c4=O)O[C@@H]3COP(=O)(O)O[C@@H]3C[C@H](n4cc(F)c(=O)[nH]c4=O)O[C@@H]3COP(=O)(O)O[C@@H]3C[C@H](n4cc(F)c(=O)[nH]c4=O)O[C@@H]3COP(=O)(O)O[C@@H]3C[C@H](n4cc(F)c(=O)[nH]c4=O)O[C@@H]3COP(=O)(O)O[C@@H]3C[C@H](n4cc(F)c(=O)[nH]c4=O)O[C@@H]3COP(=O)(O)O[C@@H]3C[C@H](n4cc(F)c(=O)[nH]c4=O)O[C@@H]3COP(=O)(O)O[C@@H]3C[C@H](n4cc(F)c(=O)[nH]c4=O)O[C@@H]3COP(=O)(O)O[C@@H]3C[C@H](n4cc(F)c(=O)[nH]c4=O)O[C@@H]3COP(=O)(O)O[C@@H]3C[C@H](n4cc(F)c(=O)[nH]c4=O)O[C@@H]3COP(=O)(O)OCCOCCOCCOCCOCCOCCO)[C@H](O)C2O)c(=O)n1 (stereo not given in full),77% (inactive)
6,COc1cc(Nc2nc(NCCN)nc3cc[nH]c(=O)c23)cc(OC)c1,3.37% (active)
7,C=C1CC2(OC1=O)C(=O)Nc1ccccc12 (stereo not given),-11.5% (active)
8,CCOC(=O)c1cc(C)n(-c2ccc(C(=O)O)cc2)c1C,65.5% (inactive)
9,O=C1OC(c2ccc(-c3ccccc3)cc2)=C/C1=C/c1cccs1,-47.5% (active)
10,Cc1[nH]nc2ncc(C#Cc3cncc(C(=O)Nc4ccc(CN5CCN(C)CC5)c(C(F)(F)F)c4)c3)cc12,26.1% (inactive)
11,N#Cc1c(-c2ccccc2)cc(-c2ccccc2)n(CCCC(=O)NO)c1=O,33.3% (inactive)
12,CCn1c(C)nc2cc(C(N)=O)ccc21,102% (inactive)
13,CCOC(=O)c1cc(C(=O)c2cc(OC)c(OC)c(OC)c2)n2nc(C)ccc12,37.4% (inactive)
14,O=C(Nc1cccc(Oc2nnc(Cl)c3ccccc23)c1)Nc1ccc(Cl)c(C(F)(F)F)c1,-44.8% (active)
15,ClC(Cl)c1nc(-c2cccs2)n2nc(-c3ccccc3)cc2n1,-56.4% (active)
16,COC(=O)CCC1=C(C)C2=NC1=CC1=NC(=CC3=NC(=Cc4[nH]c(/c(=C(/C)O)c4C)=C2)C(C(C)=O)=C3C)C(C)=C1CCC(=O)OC,108% (inactive)
17,CCS/C(Nc1ccccc1)=C(\C#N)C(=O)N/N=C/c1ccc(Cl)cc1Cl,19.6% (inactive)
18,COc1ccc2c(ccc[n+]2C)c1,81.5% (inactive)
19,CC1NC(=O)NC1CCCCCC(=O)O (stereo not given),101% (inactive)
20,O=C1Nc2c(C(=O)O)cccc2/C1=N/c1n[nH]c(=S)s1,89.4% (inactive)

row,Structure (SMILES),growth
1,Cc1ccc(Cn2c(-c3nonc3N)nc3ccccc32)cc1,58.8% (inactive)
2,CCOC(=O)c1cc(C(=O)c2cc(OC)c(OC)c(OC)c2)n2ccccc12,-7.14% (active)
3,CCc1ccc(Nc2cc(C)c3ccc(O)cc3n2)cc1,-11.2% (active)
4,Cc1nc2cnc(N)c(C#Cc3cncc(C(=O)Nc4ccc(CN5CCN(C)CC5)c(C(F)(F)F)c4)c3)c2nc1C,55.8% (inactive)
5,COc1ccc(C(=O)CSc2nc(-c3cc(OC)ccc3OC)cc(-c3ccc(Cl)cc3)c2C#N)cc1,25.8% (inactive)
6,COc1ccc(-n2nc(C)c3c(Nc4ccc(NC(=O)Nc5ccc(Cl)c(C(F)(F)F)c5)cc4)ncnc32)cc1,-19.9% (active)
7,CC(C)OC1OC(OC(C)C)C(OC(C)C)OC1OC(C)C (stereo not given),101% (inactive)
8,C#Cc1ccccc1NC(=O)c1sc2nc3c(cc2c1N)CCCCCC3,73.5% (inactive)
9,O=C(Cc1ccccc1Nc1c(Cl)cccc1Cl)NN1C(=O)/C(=C/c2ccc(Br)cc2)SC1=S,97% (inactive)
10,O=[N+]([O-])c1ccc(NS(=O)(=O)c2ccccc2)c2ccccc12,17% (inactive)
11,CCn1c(SCC(=O)N/N=C(\C)c2ccc(Cl)cc2)nc2c1c(=O)n(C)c(=O)n2C,96.6% (inactive)
12,CN1CCN(/C=C2\CC(C(=O)NCc3ccc(Cl)cc3Cl)NC2=O)CC1 (stereo not given),103% (inactive)
13,COc1ccc(C(=O)c2ccccc2CN2C(=O)c3ccccc3C2=O)cc1,115% (inactive)
14,N#C/C(=C\c1ccc(-c2ccc(Br)cc2)o1)c1nc(-c2cccs2)cs1,6.37% (active)
15,Brc1cccc(-c2cc(-c3ccc4c(c3)OC=CO4)[nH]n2)c1,33.4% (inactive)
16,CN1CCN(CC(=O)N2c3cccc4cccc(c34)N(C(=O)CN3CCN(C)CC3)C2c2cn(-c3ccccc3)nc2-c2cccc([N+](=O)[O-])c2)CC1,-68.9% (active)
17,Cc1ccc2c(c1)O/C(=C\c1ccc([N+](=O)[O-])o1)C2=O,23.3% (inactive)
18,Cn1cc(-c2ccc(-c3cn(C)c4ncccc34)[nH]2)c2cccnc21,-23.7% (active)
19,CCC/C=C(\C)C(C)(C#N)C(=O)OCC (stereo not given),102% (inactive)
20,Cc1ccc(-c2cc(-c3cccc(Nc4ccnc5cc(Cl)ccc45)c3)nc3nc(N)[nH]c(=O)c23)cc1,28% (inactive)
